The campaign covered roughly 220,000 compounds. About 2,000 (0.91%) were called active. Inconclusive results (about 2%) are left out. Not all results are given here. Measured potencies and affinities stand elsewhere. Values without a mark were called inactive. Cut-off read from the data, not from the text of the source: inconclusive = inhibition above about 80% without an active follow-up result; inactive = below that; test concentration not stated here.
Test: M. tuberculosis H37Rv growth inhibitors, H37Rv strain (AID 1626);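 note: bacteria incubated seven days before Alamar blue readout; 0% = bacteria only wells and 100% = bacteria with antibiotic wells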
Conditions: hits give high values, concentration not given here

Question: Which inhibition does the source give for `CCOC(=O)c1sc(NC(=O)CSc2nncn2C)nc1C` here?
Answer: 4.68%

Question: Which inhibition does the source give for `O=C(c1ccc(N2C(=O)C3C4c5ccccc5C(c5ccccc54)C3C2=O)cc1)N1CCOCC1` (stereo unspecified) here?
Answer: -4.29%

Question: For `COC(=O)c1sc(OC)cc1OCc1ccc(C)cc1`, which inhibition is on record?
Answer: -1.7%

Question: For `COc1ccccc1NC(=O)c1ccc([N+](=O)[O-])cc1[N+](=O)[O-]`, which inhibition is on record?
Answer: 3.09%

Question: For `CCC(NC(=O)c1ccc([N+](=O)[O-])cc1[N+](=O)[O-])c1ccccc1` (stereo unspecified), which inhibition is on record?
Answer: -5.13%

Question: With `N#C/C(=C\c1ccc([N+](=O)[O-])cc1)C(=O)NCCCn1ccnc1` as the compound, how does the inhibition read?
Answer: 3.27%

Question: With `O=C(NCCCn1ccnc1)c1cn(-c2ccccc2)nc1-c1ccc(F)cc1` as the compound, how does the inhibition read?
Answer: 4.17%

Question: Which inhibition does the source give for `CCCSc1ccc(-c2nn(-c3ccccc3)cc2/C=C(/C#N)C(=O)NCCCOC)cc1` here?
Answer: -7.18%

Question: With `CCSc1ccc(-c2nn(-c3ccccc3)cc2/C=C(/C#N)C(=O)NCCCOC)cc1` as the compound, how does the inhibition read?
Answer: -5.12%

Question: Which inhibition does the source give for `CSCCC(NS(=O)(=O)c1ccc(Cl)cc1)C(=O)OCC(=O)c1c(C)[nH]c2ccccc12` (stereo unspecified) here?
Answer: -2.72%

Question: For `C/C=C(\C)C(=O)N1CC2(CC(c3cccc(NC(=O)CC(c4ccccc4)c4ccccc4)c3)=NO2)C[C@H]1C(N)=O` (stereo partly specified), which inhibition is on record?
Answer: 4.13%

Question: With `COc1ccccc1C(=O)C1CCCN(C(=O)CCC(=O)c2ccccc2)C1` (stereo unspecified) as the compound, how does the inhibition read?
Answer: 4.79%

Question: With `O=C(CNc1cccc2ccccc12)N/N=C/C=C/c1ccco1` as the compound, how does the inhibition read?
Answer: -2.95%

Question: For `CCOC(=O)c1c(C)n(-c2ccc(C)cc2)c2ccc(OCC(O)CNCC3CCCO3)cc12` (stereo unspecified), which inhibition is on record?
Answer: 0.55%

Question: Which inhibition does the source give for `CCOC(=O)c1c(C)n(-c2ccc(C)cc2)c2ccc(OCC(O)CN3CCN(C)CC3)cc12` (stereo unspecified) here?
Answer: -2.8%

Question: Which inhibition does the source give for `Cc1cccc(N(C(=O)C(F)(F)F)C(C(=O)NC2CCCCC2)c2cccs2)c1` (stereo unspecified) here?
Answer: -0.05%

Question: Which inhibition does the source give for `O=C(/C=C/c1cccs1)Nc1nc(-c2ccccc2)cs1` here?
Answer: -0.14%

Question: With `Cc1cccc(NC(=O)/C=C/c2cccs2)n1` as the compound, how does the inhibition read?
Answer: -10.1%

Question: With `O=C(/C=C/c1cccs1)Nc1nccs1` as the compound, how does the inhibition read?
Answer: -4.27%

Question: With `Cc1ccc(-c2csc(NC(=O)/C=C/c3cccs3)n2)cc1C` as the compound, how does the inhibition read?
Answer: 51.8%

Question: With `Cn1nc(C(=O)Nc2sccc2C(N)=O)ccc1=O` as the compound, how does the inhibition read?
Answer: -1.96%

Question: With `COc1ccc2oc(=O)c(C(=O)N3CCN(c4ccccc4C)CC3)cc2c1` as the compound, how does the inhibition read?
Answer: -3.36%

Question: Which inhibition does the source give for `N#C/C(=C\c1sc(N2CCOCC2)nc1-c1ccccc1)C(=O)Nc1cccc2ccccc12` here?
Answer: 49.2%

Question: With `O=C(N/N=C/c1sc(N2CCOCC2)nc1-c1ccccc1)c1ccccc1F` as the compound, how does the inhibition read?
Answer: -7.96%

Question: With `COC(=O)c1ccc(-n2nnnc2SCc2nn[nH]n2)cc1` as the compound, how does the inhibition read?
Answer: -5.62%

Question: With `Cn1c(N)c(C(=O)CSc2ncn[nH]2)c(=O)n(C)c1=O` as the compound, how does the inhibition read?
Answer: -13.1%

Question: For `Cc1nn2c(NCCN(C)C)c3c(nc2c1-c1ccccc1)CCC3`, which inhibition is on record?
Answer: -3.03%

Question: With `Cc1nn2c(Nc3ccccc3)c3c(nc2c1-c1ccccc1)CCC3` as the compound, how does the inhibition read?
Answer: 7.77%

Question: Which inhibition does the source give for `COc1ccc(Nc2c3c(nc4c(-c5ccccc5)c(C)nn24)CCC3)cc1` here?
Answer: 13.4%

Question: For `Cc1nn2c(NCCCN(C)C)c3c(nc2c1-c1ccccc1)CCCC3`, which inhibition is on record?
Answer: 10.8%

Question: For `COc1ccc(C(C)=O)cc1CSc1nnc(-c2ccncc2)n1C`, which inhibition is on record?
Answer: -2.28%

Question: For `Cn1c(-c2csc(-c3cccc(C(F)(F)F)c3)n2)n[nH]c1=S`, which inhibition is on record?
Answer: 3.67%

Question: For `Cc1ccc(C(=O)NCCSC2CCCCC2)cc1S(=O)(=O)Nc1ccccc1`, which inhibition is on record?
Answer: -1.4%

Question: Which inhibition does the source give for `O=C(NCc1cccnc1)C(C(=O)c1ccc(F)cc1)n1ccccc1=O` (stereo unspecified) here?
Answer: -8.48%

Question: Which inhibition does the source give for `CCC(=O)NCCc1nc2ccccc2n1CC(=O)c1ccccc1` here?
Answer: -2.01%

Question: Which inhibition does the source give for `C=CCn1c(=O)c2ccccc2n2c(SCC(=O)c3ccccc3)nnc12` here?
Answer: 6.67%

Question: Which inhibition does the source give for `CCN(CC)CCOc1ccc(/C(=C(/Cl)c2ccccc2)c2ccccc2)cc1` here?
Answer: 41%

Question: For `CN(C)CCOc1ccc(/C(=C(/CCCl)c2ccccc2)c2ccccc2)cc1`, which inhibition is on record?
Answer: 59.6%

Question: For `CCCC(=O)Nc1ccc(C(=O)n2nnc3ccccc32)cc1`, which inhibition is on record?
Answer: -6.7%

Question: For `COc1ccccc1N1CCN(c2cc(=O)n(Cc3ccc(F)cc3)c(=O)[nH]2)CC1`, which inhibition is on record?
Answer: 12.4%

Question: For `O=S(=O)(c1cccs1)N1CCN(c2ccc(O)cc2)CC1`, which inhibition is on record?
Answer: -12.2%

Question: For `Cc1ccc(CN(Cc2ccco2)C(=S)NCC(=O)NC2CC2)cc1`, which inhibition is on record?
Answer: 5.98%

Question: For `CCOC(=O)c1c(-c2ccccc2)csc1NC(=S)NC`, which inhibition is on record?
Answer: 18.6%

Question: With `CCc1nnc(NC(=O)c2ccc(OC)cc2)s1` as the compound, how does the inhibition read?
Answer: 2.91%

Question: For `O=C(Nc1ccccc1)c1ccc2ccccc2n1`, which inhibition is on record?
Answer: 8.34%

Question: Which inhibition does the source give for `CCc1nnc(NS(=O)(=O)c2ccc(NC(=O)c3cc4ccccc4oc3=O)cc2)s1` here?
Answer: 61.4%

Question: With `CCc1nnc(NC(=O)c2cc(C)nc3ccccc23)s1` as the compound, how does the inhibition read?
Answer: -1.08%

Question: For `Cc1sc(NC(=O)c2cc3ccccc3oc2=O)c(C(=O)OC(C)C)c1-c1ccccc1`, which inhibition is on record?
Answer: -5.1%

Question: Which inhibition does the source give for `CCOc1ccccc1C(=O)Nc1nnc(CC)s1` here?
Answer: -4.9%

Question: For `Cc1nc2ccc(NC(=O)c3ccc4ccccc4n3)cc2s1`, which inhibition is on record?
Answer: -4.06%

Question: For `CN(C)CCCN(Cc1ccccc1)C(=S)Nc1ccc(OC(F)F)cc1`, which inhibition is on record?
Answer: 4.19%

Question: For `Cc1cc(C)n(-c2nc3ccccc3nc2Nc2ccc3c(c2)OCO3)n1`, which inhibition is on record?
Answer: 13.5%

Question: For `Cc1cccc(NC(=S)NCc2cccs2)c1C`, which inhibition is on record?
Answer: 9.19%

Question: Which inhibition does the source give for `Cc1ccnc(NS(=O)(=O)c2ccc(Cl)nc2)c1` here?
Answer: -4.15%

Question: With `CCNC(=S)/N=C(/Nc1ccc(OC)cc1)Nc1nc(C)cc(C)n1` as the compound, how does the inhibition read?
Answer: -8.72%

Question: Which inhibition does the source give for `CCC(CC)c1nnc(NC(=O)c2ccco2)s1` here?
Answer: -8.07%

Question: Which inhibition does the source give for `CCSc1nnc(NC(=O)c2ccccc2)s1` here?
Answer: 0.13%

Question: With `CCc1nnc(NC(=O)c2c(OC)cccc2OC)s1` as the compound, how does the inhibition read?
Answer: -2.43%

Question: For `CCSc1nnc(NC(=O)c2cccc3ccccc23)s1`, which inhibition is on record?
Answer: 3.82%

Question: With `CCc1nnc(NC(=O)c2ccncc2)s1` as the compound, how does the inhibition read?
Answer: -7.55%

Question: For `CCC(CC)c1nnc(NC(=O)c2cc(-c3ccccc3)nc3ccccc23)s1`, which inhibition is on record?
Answer: 65.7%
